# Measured values reported in PubChem BioAssay (Tox21).
# Several values for one entry are separate records, joined by “and”; a condition that tells them apart may be missing. Equal entries are not always repeated. Records with an inconclusive call do not appear. Entries that show only a call come without a potency. A structure can be active in one record and inactive in another. Activity calls are given as the source filed them. Unless noted, the call rests on the fitted dose curve; in most records, active means well fitted curve in the direction sought with a large enough effect in the repeat runs; inconclusive means weak or mixed curves; inactive means no such curve, though single readings can be large; an effect the other way counts as inactive or inconclusive.
# What was measured:
# [1] = qHTS assay to identify small molecule antagonists of the estrogen receptor alpha (ER-alpha) signaling pathway using the BG1 cell line in the presence of 0.1 nM 17-beta-estradiol - cell viability counter screen (AID 1259241); further: nearly all actives have a fitted effect of over 40% in size; further: potency means the concentration at half of the fitted maximal effect
# How it was run: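 CellTiter-Fluor read (30 min, 37C) on ER-alpha/ERE-luc VM7Luc4E2 cells; 22 hr compound treatment; agonist 0.1 nM E2 final; same-well multiplex.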
# [2] = qHTS assay to identify small molecule antagonists of the androgen receptor (AR) signaling pathway using the MDA cell line in the presence of 0.5 nM R1881 - cell viability counter screen (AID 1259242); further: nearly all actives have a fitted effect of over 45% in size; further: potency means the concentration at half of the fitted maximal effect
# How it was run: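 Cytotoxicity toward MDA-kb2 cells is measured by CellTiter-Fluor live-cell protease fluorescence after 16 hr compound exposure at 37C in the presence of 0.5 nM R1881 stimulator.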
# [3] = qHTS assay to identify small molecule HDAC inhibitors (AID 1259364); further: nearly all actives have a fitted effect of over 45% in size; further: potency means the concentration at half of the fitted maximal effect; on activity change, negative = inhibition: top concentration of the series differs between compounds
# How it was run: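 Homogeneous cell-based luminescent assay of endogenous class I/II HDAC activity; HCT-116 cells, 2 h compound exposure, 30 min HDAC-Glo development at RT.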
# [4] = qHTS assay to identify small molecule HDAC inhibitors - cell viability counter screen (AID 1259365); further: nearly all actives have a fitted effect of over 50% in size; further: potency means the concentration at half of the fitted maximal effect; on activity change, negative = cytotoxicity: series mostly up to about 92 µM
# How it was run: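 To flag cytotoxic hits, 1,500 wild-type HCT-116 cells per well, plated the day before, receive test compounds for 2hr at 37 C before CellTiter-Glo reagent and a luminescence read.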
# [5] = qHTS assay to identify small molecule agonists of the sonic hedgehog signaling (Shh) pathway - cell viability counter screen (AID 1259366); further: nearly all actives have a fitted effect of over 50% in size; further: potency means the concentration at half of the fitted maximal effect
# How it was run: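 Fluorescence from CellTiter-Fluor reports live cells in this counter screen. NIH/3T3-derived Gli1-Luc reporter cells receive test compounds for 24hr at 37C; reagent goes in at 23hr.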
# [6] = qHTS assay to identify small molecule antagonists of the sonic hedgehog signaling (Shh) pathway - cell viability counter screen (AID 1259367); further: nearly all actives have a fitted effect of over 55% in size; further: potency means the concentration at half of the fitted maximal effect
# How it was run: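 NIH/3T3-derived Gli1-Luc reporter cells, 2,000/well, plated 4 hr before compound addition, then stimulated with conditioned medium for 24 hr at 37C. Viability measured in the same wells by CellTiter-Fluor fluorescence, reagent added at 23 hr for 1 hr.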
# [7] = qHTS assay to identify small molecule agonists of the sonic hedgehog signaling (Shh) pathway (AID 1259368; calls by dose curve;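 further: NIH/3T3-derived 3T3Gli1-Luc cells carrying a stable Gli1-driven firefly luciferase reporter; series mostly up to about 92 µM; nearly all actives have a fitted effect of over 15% in size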)
# How it was run: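 Steps: seed 3T3 Gli1-Luc cells, incubate 4 hr at 37 C, pin-transfer compounds in DMSO alongside a positive control, incubate 24 hr, add luciferase detection reagent, wait 30 min at room temperature, read luminescence.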
# [8] = qHTS assay to identify small molecule antagonists of the sonic hedgehog signaling (Shh) pathway (AID 1259369; calls by dose curve; further: nearly all actives have a fitted effect of over 45% in size; further: potency means the concentration at half of the fitted maximal effect)
# How it was run: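 Inhibition of Shh signalling is measured as reduced Gli1-response-element firefly luciferase output in an NIH/3T3-derived stable reporter clone stimulated with conditioned medium for 24hr.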
compound,measurement,setting,value
C[C@]12CC[C@@H]3c4ccc(OC(=O)N(CCCl)CCCl)cc4CC[C@H]3[C@@H]1CC[C@@H]2O,Potency,[1],inactive
same,Potency,[2],inactive
same,Potency,[3],inactive
same,Potency,[4],inactive
same,Potency,[5],inactive
same,Potency,[6],inactive
same,Potency,[7],inactive
same,Potency,[8],inactive
Clc1ccc(C(Cl)(Cl)Cl)c(Cl)c1,Potency,[1],inactive
same,Potency,[2],inactive
same,Potency,[3],inactive
same,Potency,[4],inactive
same,Potency,[5],inactive
same,Potency,[6],inactive
same,Potency,[7],inactive
same,Potency,[8],inactive
CCCCCCCCCCCCCCCC[N+](C)(C)C,Potency,[1],inactive
same,Potency,[2],38.6 µM (active)
same,Potency,[3],inactive
same,Potency,[4],inactive
same,Potency,[5],54.5 µM (active) and inactive
same,Potency,[6],61.1 µM (active) and inactive
same,Potency,[7],inactive
same,Potency,[8],3.72 µM (active) and 969 nM (active) and 298 nM (active)
Oc1ccc(C(c2ccc(O)cc2)(C(F)(F)F)C(F)(F)F)cc1,Potency,[1],inactive
same,Potency,[2],inactive
same,Potency,[3],inactive
same,Potency,[5],inactive
same,Potency,[6],inactive
same,Potency,[7],inactive
same,Potency,[8],27.2 µM (active) and 19.3 µM (active)
BrC(Br)Br,Potency,[1],inactive
same,Potency,[2],inactive
same,Potency,[3],inactive
same,Potency,[4],inactive
same,Potency,[5],inactive
same,Potency,[6],inactive
same,Potency,[7],inactive
same,Potency,[8],inactive
CCOP(=S)(OCC)OC(Cl)C(Cl)(Cl)Cl (configuration not stated),Potency,[1],inactive
same,Potency,[2],inactive
same,Potency,[3],inactive
same,Potency,[4],inactive
same,Potency,[5],inactive
same,Potency,[6],inactive
same,Potency,[7],inactive
same,Potency,[8],inactive
CC(=O)[O-].CC(=O)[O-].[Hg+2],Potency,[1],17.2 µM (active)
same,Potency,[2],7.7 µM (active)
same,Potency,[3],19.3 µM (active)
same,Potency,[4],61.1 µM (active)
same,Potency,[5],2.17 µM (active)
same,Potency,[6],4.33 µM (active)
same,Potency,[7],inactive
same,Potency,[8],0.686 µM (active)
[Cd+2].[Cl-].[Cl-],Potency,[1],inactive
same,Potency,[2],inactive
same,Potency,[3],inactive
same,Potency,[4],inactive
same,Potency,[5],4.9 µM (active) and 10.9 µM (active)
same,Potency,[6],3.89 µM (active) and 9.69 µM (active)
same,Potency,[7],inactive
same,Potency,[8],245 nM (active) and 486 nM (active)
CCOP(=S)(OCC)SCS(=O)(=O)C(C)(C)C,Potency,[1],inactive
same,Potency,[2],inactive
same,Potency,[3],inactive
same,Potency,[4],inactive
same,Potency,[7],inactive
CCN(CC)C(=S)[S-].CCN(CC)C(=S)[S-].[Zn+2],Potency,[1],1.92 µM (active)
same,Potency,[2],inactive
same,Potency,[3],34.1 µM (active)
same,Potency,[4],inactive
same,Potency,[5],1.21 µM (active)
same,Potency,[6],1.08 µM (active)
same,Potency,[7],inactive
same,Potency,[8],0.481 µM (active)
O=C(CBr)c1ccc(O)cc1,Potency,[1],inactive
same,Potency,[2],inactive
same,Potency,[3],inactive
same,Potency,[4],inactive
same,Potency,[5],inactive
same,Potency,[6],inactive
same,Potency,[7],inactive
same,Potency,[8],54.5 µM (active)
O=c1[nH]c2ccccc2n1CCCN1CCC(n2c(=O)[nH]c3cc(Cl)ccc32)CC1,Potency,[1],inactive
same,Potency,[2],inactive
same,Potency,[3],inactive
same,Potency,[4],inactive
same,Potency,[7],inactive
N#Cc1ccccc1Cl,Potency,[1],inactive
same,Potency,[2],inactive
same,Potency,[3],inactive
same,Potency,[4],inactive
same,Potency,[5],inactive
same,Potency,[6],inactive
same,Potency,[7],inactive
same,Potency,[8],inactive
OC(Cc1ccccc1Cl)(Cn1cncn1)C1(Cl)CC1 (configuration not stated),Potency,[1],inactive
same,Potency,[2],inactive
same,Potency,[3],inactive
same,Potency,[4],inactive
same,Potency,[5],inactive
same,Potency,[6],inactive
same,Potency,[7],inactive
same,Potency,[8],12.2 µM (active)
Oc1ccc2ccc3cccc4ccc1c2c34,Potency,[1],inactive
same,Potency,[2],inactive
same,Potency,[3],inactive
same,Potency,[4],inactive
same,Potency,[5],inactive
same,Potency,[6],inactive
same,Potency,[7],inactive
Clc1ccc(CCC(Cn2ccnc2)Sc2c(Cl)cccc2Cl)cc1 (configuration not stated),Potency,[1],inactive
same,Potency,[2],inactive
same,Potency,[3],inactive
same,Potency,[4],inactive
same,Potency,[5],inactive
same,Potency,[6],inactive
same,Potency,[7],inactive
same,Potency,[8],2.98 µM (active)
CC1(C)[C@H](C(=O)O[C@H](C#N)c2cccc(Oc3ccccc3)c2)[C@@H]1/C=C(\Cl)C(F)(F)F,Potency,[1],inactive
same,Potency,[2],inactive
same,Potency,[3],inactive
same,Potency,[4],inactive
same,Potency,[5],inactive
same,Potency,[6],inactive
same,Potency,[7],inactive
same,Potency,[8],inactive
CC(C)OC(=O)C(O)(c1ccc(Cl)cc1)c1ccc(Cl)cc1,Potency,[1],inactive
same,Potency,[2],inactive
same,Potency,[3],inactive
same,Potency,[5],inactive
same,Potency,[6],inactive
same,Potency,[7],inactive
same,Potency,[8],54.5 µM (active)
CC(C)CC(C)(c1ccc(O)cc1)c1ccc(O)cc1,Potency,[1],inactive
same,Potency,[2],inactive
same,Potency,[3],inactive
same,Potency,[4],inactive
same,Potency,[5],54.6 µM (active)
same,Potency,[6],61.3 µM (active)
same,Potency,[7],inactive
N#CCCC(Br)(C#N)CBr (configuration not stated),Potency,[1],inactive
same,Potency,[2],inactive
same,Potency,[3],inactive
same,Potency,[4],inactive
same,Potency,[5],27.3 µM (active)
same,Potency,[6],27.3 µM (active)
same,Potency,[7],inactive
Brc1c(Br)c(Br)c(Oc2c(Br)c(Br)c(Br)c(Br)c2Br)c(Br)c1Br,"activity change, negative = cytotoxicity",[1],5.06% [at 19 µM] (inactive)
same,"viability change, negative = cytotoxic",[2],-0.43% [at 19 µM] (inactive)
same,"activity change, negative = inhibition",[3],-0.806% [at 19 µM] (inactive)
same,"activity change, negative = cytotoxicity",[4],2.12% [at 19 µM] (inactive)
same,"viability change, negative = cytotoxic",[5],-1.06% [at 19 µM] (inactive)
same,"viability change, negative = cytotoxic",[6],4.4% [at 19 µM] (inactive)
same,activity change,[7],"0.699% [at 18.9 µM, stronger effect = higher value] (inactive)"
same,"activity change, negative = inhibition",[8],16.8% [at 19 µM] (inactive)
